Pf growth 48h = P. falciparum growth inhibition at 48 hours (one generation) | P. falciparum luciferase growth in erythrocytes, 48 h | Potency, µM (titrated, usually from 28.7 µM), inactives show at the top dose activity change, negative = inhibition, actives largely listed as inhibitors | 5.9% of 310,000 active; further: potency means the concentration at half of the fitted maximal effect; on the % scale 0 is the no-effect control and ±100 the full control effect
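Read-out is firefly luciferase luminescence from an integrated reporter in P. falciparum, so falling signal marks reduced parasite growth. Infected erythrocytes were at 2% hematocrit and 0.1% parasitemia (final) in Albumax-supplemented RPMI 1640.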
Shiga inhibitor = blocks Shiga toxin action in Vero cells; Vero cells, Shiga toxin protein synthesis inhibition reporter; inhibition, % at 38.7 µM; 9.2% of 290,000 active; AID 2315; in the data active means inhibition mostly above about 28%, no sharp cut-off; inactive means mostly below about 43%; further: 0% is about no effect
Sm TGR inh = blocks Schistosoma mansoni thioredoxin glutathione reductase; Q962Y6; purified TGR, DTNB reduction, TNB absorbance 405 nm; Potency, µM (titrated, usually from 114 µM), for the others: at the highest dose activity change, negative = inhibition, actives largely listed as inhibitors; 3% of 360,000 active; AID 485364; further: potency means the concentration at half of the fitted maximal effect; on the % scale 0 is the no-effect control and ±100 the full control effect; nearly all actives have a fitted effect of over 60% in size
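First, TGR (20 nM dispensed) and NADPH were mixed with compound. Second, a 15 min room-temperature incubation followed. Third, further NADPH and then DTNB were added to start the reaction. Finally, TNB absorbance was monitored kinetically.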
Pf growth 96h = inhibits malaria parasite growth, 96 h; P. falciparum luciferase reporter growth, 96 h; AID 504834; 6.9% of 320,000 active; Potency, µM (series often up to 28.7 µM), for inactives: at the highest dose activity change, negative = inhibition, most hits filed as inhibitors; further: potency means the concentration at half of the fitted maximal effect; on the % scale 0 is the no-effect control and ±100 the full control effect
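Luminescence readout: decreased luciferase signal marks inhibited growth of reporter-expressing P. falciparum in infected red cells (2% hematocrit, 0.05% parasitemia final), exposed to compound two generations (96 h, 37 C, 5% CO2).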
NS1 inh = blocks influenza NS1 protein function; Potency, µM (top dose mostly 46.1 µM), for the others: top-dose activity, positive = more growth; 0.4% of 270,000 active; calls by dose curve; further: potency means the concentration at half of the fitted maximal effect; actives are rising curves; nearly all actives have a fitted effect of over 50% in size
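Compounds were scored for reversing the slow growth caused by influenza A NS1 in S. cerevisiae, measured by optical density at 600 nm. Assay medium contained 2% galactose at pH 6.0; NS1-free yeast of the same strain were the positive control.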
Cycloheximide cs = counter-screen for Shiga toxin inhibitors: cycloheximide protein synthesis inhibition; cell reporter, cycloheximide protein synthesis inhibition counterscreen; max response, %; 12% of 300,000 active; AID 2314; in the data active means max response mostly above about 13%, no sharp cut-off; inactive means mostly below about 14%; further: read at 38.3 µM for the half of the compounds with a filed dose; 0% is about no effect
* = called active by the depositor; ? = inconclusive; / = no result shown; [ ] = remark or other dose. In the library only some 21% were active in any assay of this set; here they are far more common. Unless noted, the call rests on the fitted dose curve; in most records, active means well fitted curve in the direction sought with a large enough effect; inconclusive means small, poorly fitted or top-dose-only effect, or another doubt; inactive means no such curve, though single readings can be large; an effect the other way counts as inactive or inconclusive.

SMILES | Pf growth 48h | Shiga inhibitor | Sm TGR inh | Pf growth 96h | NS1 inh | Cycloheximide cs
CCOC(=O)c1nn(-c2ccc(Cl)cc2)c2nnc(Cc3ccccc3)c(=O)n12 | -5% | 15 | 8% | ? | 20% | 8
Cc1ccc(NC(=O)c2sccc2-n2cccc2)c(Cl)c1 | 19% | 22 | 2% | 176% | / | 31*
CCS(=O)(=O)c1nc(S(=O)(=O)c2ccc(C)cc2)c(NCC(C)C)s1 | / | 8 | -11% | / | / | -5
CCOc1ccc(CCNC(=O)c2nnc(Cc3cc(OC)c(OC)c(OC)c3)o2)cc1OCC | / | / | 49% | / | / | /
COc1ccc(N2CCN(C(=O)CCc3ccccc3OC)CC2)cc1 | / | 5 | -13% | -14% | -8% | -3
c1ccc2cc(CSCc3nc4ccccc4[nH]3)ccc2c1 | 13µM* | 38 | -1% | ? | -45% | -1
O=C(Nc1ccncc1)c1ccc(NS(=O)(=O)c2ccc3[nH]c(=O)[nH]c3c2)cc1 | -5% | -14 | 9% | ? | -3% | -2
Cc1c(C(=O)NN2CCOCC2)oc2ccccc12 | 54%[1.15 µM] | -21 | -1% | ? | ? | 11
O=C(c1ccc(OCCCc2cnc[nH]2)cc1)C1CC1 | / | 80* | / | / | / | 35*
COC(=O)c1sc(NC(=O)COc2ccccc2C)nc1C | 38% | 56 | 7% | 262% | / | 21*
O=C(CCCCCBr)N1CCC(CC2CC(c3cccc(Br)c3)=NO2)(C(=O)NCC2CCCCC2)CC1 (centres undefined) | ? | 9 | -2% | 5.2µM* | -29% | 3
O=C(NCc1ccccc1)C1CCN(S(=O)(=O)c2ccc(N3CCCC3=O)cc2)CC1 | ? | -3 | 3% | 15µM* | 16% | 4
O=C(CCCc1ccccc1)Nc1cccc([N+](=O)[O-])c1 | 75% | / | 9% | 57% | -42% | 44*
Cc1ccc(Cl)cc1N(C)C(=O)c1noc2c1CCCCC2 | / | / | 7% | / | / | /
CCN(C(=O)c1cccc(Br)c1)c1ccccc1 | -23% | -5 | 5% | -30% | -12% | 1
CSc1cccc(NC(=O)Cn2nnc(C(=O)NCCc3ccccc3)c2N)c1 | / | / | 2% | / | / | /
CN1CCC[C@@H]1c1cccnc1.O=C(O)c1ccccc1O.O=C([OH2+])c1ccccc1O.O=C([OH2+])c1ccccc1O.[Mn] | / | / | / | / | -3% | /
Cc1ccc(CNC(=O)CN(c2ccc(Cl)cc2)S(C)(=O)=O)cc1 | -12% | / | -13% | ? | 8% | 12*
Cc1cc(C)cc(COc2ccc3c(C)c(CC(=O)O)c(=O)oc3c2C)c1 | / | -3 | 6% | 6% | 4% | -3
CCOC(=O)c1[nH]c(C)c(C(=O)Nc2ccccc2F)c1C | 70% | 60* | 1% | ? | -4% | 25*
N/C(=N\OC(=O)c1ccccc1Br)c1cccc([N+](=O)[O-])c1 | / | 118* | -16% | 311% | -6% | 52*
Cc1nnc(-c2ccco2)c2cn(-c3cccc(Br)c3)nc12 | ? | 18 | ? | 0% | -2% | 44*
O=C(CN(Cc1ccccc1Cl)C(=O)CCC(=O)Nc1nccs1)NCC1CCCO1 (centres undefined) | 7% | -6 | -21% | ? | -4% | -4
Cc1onc(-c2ccccc2Cl)c1C(=O)Nc1cccnc1 | ? | 23 | -21% | / | -1% | 3
O=C(Nn1cnnc1)c1csc2ccccc12 | -3% | -20 | -3% | 88% | ? | -1
SMILES | Pf growth 48h | Shiga inhibitor | Sm TGR inh | Pf growth 96h | NS1 inh | Cycloheximide cs
O=C(NCc1ccc2c(c1)OCO2)Nc1cccc2ccccc12 | 13% | 1 | -9% | 16% | -2% | 1
Cc1nn(C)c(C)c1C1Nc2ccccc2C(=O)N1O (centres undefined) | 28% | 42 | -8% | 31% | -7% | 16*
COc1cc(NC(=O)c2cc(C3CC3)nc3c2c(C)nn3-c2ccc(C)cc2)cc(OC)c1 | / | / | 6% | / | / | /
Cc1cccc(C)c1OCC(O)CN(Cc1ccccc1O)C1CCCCC1 (centres undefined) | 0.26µM* | 22 | -8% | 0.26µM* | / | -2
COc1ccc(Cl)cc1C(=O)Nc1ccc2nc3n(c(=O)c2c1)CCCC3 | ? | 14 | 1% | 2.1µM* | -1% | 0
Cc1nc2c(c(C)c1CCC(=O)NCc1ccccc1)c(=O)n(C)c(=O)n2C | / | / | -2% | / | / | /
Nc1ccccc1SCC(=O)Nc1nc(-c2ccccc2)cs1 | 16% | 62 | / | ? | -6% | 20*
Nc1[nH]ncc1N=Nc1ccc(Cl)cc1 | / | 98* | 3% | 82% | -62% | 55*
CCCCCCOc1ccc(N2C(=O)CC(N3CCN(CCN=CC4C(=O)CC(C)(C)CC4=O)CC3)C2=O)cc1 (centres undefined) | -5% | -10 | ? | -3% | / | -6
Cc1c(NC(=O)c2nc3ccccc3nc2N2CCCCC2)cccc1[N+](=O)[O-] | / | / | 0% | / | / | /
CCOc1ccc(NC(=O)CSc2nnc3scc(-c4ccccc4)n23)cc1 | / | / | -3% | / | / | /
O=C(N/N=C/c1cccnc1)c1cccc(F)c1 | 26% | 23* | 9% | ? | 8% | 20*
Cc1cc(C)nc(NS(=O)(=O)c2ccc(NC(=O)c3ccccc3O)cc2)n1 | / | / | -11% | / | / | /
O=C(CC12CC3CC(CC(C3)C1)C2)N1CCN(S(=O)(=O)c2cccs2)CC1 | ? | -7 | -4% | 13µM* | 8% | 4
CCCn1c2ccccc2c2cnn(CC(=O)Nc3cccc(C(=O)OCC)c3)c(=O)c21 | / | / | -2% | / | / | /
CCN(CC)S(=O)(=O)c1cccc(C(=O)NC2=NCCS2)c1 | -14% | -8 | -14% | ? | -138% | -1
COc1ccc(-c2nc(NC(=O)C3=NN(c4cccc(C)c4)C(=O)CC3)sc2C)cc1 | ? | -5 | -27% | ? | / | 17*
CC(=O)SC1CC(=O)N(c2c(C)cccc2C)C1=O (centres undefined) | 1.9µM* | -3 | 14µM* | 13% | 2% | -5
Cc1cccc(NC(=O)c2ccccc2NC(=O)C2CCCCC2)c1C | 5% | -4 | 13µM* | 88% | ? | -4
CCOc1ccc(C(c2c(O)cc(C)n(Cc3ccco3)c2=O)N2CCN(c3ccccc3)CC2)cc1 (centres undefined) | / | / | 3.5µM* | / | / | /
COc1ccc(C(=O)CC(=O)C(=O)Nc2cccc(C(C)=O)c2)cc1 | 0%[0.00184 µM] | 24 | 3% | 7% | 6% | 17*
Cc1ccc(NC(=O)CSc2nnc(C)s2)c(C)c1 | / | / | 0% | / | / | /
Cc1ccc(NC(=O)c2c([N+](=O)[O-])c(C(C)(C)C)nn2C)c(C)c1 | ? | -4 | 4% | ? | -10% | -2
Nc1nccnc1C(=O)OCC(=O)c1ccc[nH]1 | 0% | / | -27% | 2% | / | /
NC(=O)N/N=C/c1cn(-c2ccccc2)nc1-c1cccnc1 | -2% | 9 | 4% | 4% | -7% | 14

Source: PubChem
